These results are taken from PubChem BioAssay AID540345 (The Scripps Research Institute Molecular Screening Center, 2011).

A word on the inhibition: it is the share of the control response that was lost under treatment.

The test system of the experiment is Imidazoline I2. The experiment is described as follows: off-target binding and CYP inhibition panel, profiling panel, selectivity assay for GPR7 antagonist project, biochemical, Ricerca HitProfilingScreen, CYP450, set 2 (AID 540345). The settings on record: Ricerca radioligand binding/CYP panel, central, at 10 µM, stronger effect = higher value.

The structures appear in SMILES notation. A number with no mark means an inactive call. No rule for the calls is given here.

Consider `COc1ccc(Oc2c(Cl)cnn(C3c4ccccc4-c4ccccc43)c2=O)cc1`, for which the inhibition was 12%.
